Measured values published in PubChem BioAssay.
Activity calls are given as the source filed them.

What follows are compounds tested against Homeobox protein Hox-A13 (Mus musculus) (UniProt Q62424) (assay: inhibitors of HoxA13-DNA binding, primary screen, biochemical, fluorescence polarization, labeled oligonucleotide (AID 1185)). Conditions: 15 min, higher = more signal, called active from +8 up or from −8 down.
Chain of Homeobox protein Hox-A13 (Mus musculus) (Q62424 whole entry, looked up): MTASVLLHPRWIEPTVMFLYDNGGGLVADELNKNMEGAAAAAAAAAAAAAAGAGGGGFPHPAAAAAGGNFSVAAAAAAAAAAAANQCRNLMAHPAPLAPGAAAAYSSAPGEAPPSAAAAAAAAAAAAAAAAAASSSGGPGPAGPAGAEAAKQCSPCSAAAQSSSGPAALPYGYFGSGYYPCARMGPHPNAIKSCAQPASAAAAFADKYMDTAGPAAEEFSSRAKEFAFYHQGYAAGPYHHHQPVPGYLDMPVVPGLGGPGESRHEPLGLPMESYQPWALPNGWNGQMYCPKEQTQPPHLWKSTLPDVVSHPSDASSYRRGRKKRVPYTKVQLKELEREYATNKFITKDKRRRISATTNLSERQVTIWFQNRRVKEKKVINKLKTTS

z-score, inactive:
COCCOC(=O)N1C(=O)[C@@]2(c3cc(C#CC4(O)CCCCCC4)ccc31)[C@H](C(=O)N1CCCCCCC1)[C@H]1C(=O)O[C@H](c3ccccc3)[C@H](c3ccccc3)N1[C@@H]2c1ccccc1OCCO 3.19
CCOC(=O)[C@H]1C/C=C/C[C@H](C(=O)OCC)C(=O)O[C@H]2[C@@H](OC)O[C@H](CO)[C@@H](OC(=O)Nc3ccc4c(c3)OCO4)[C@@H]2OC1=O -2.27
C#CCN(C(/C=C/c1ccccc1)CO)C(C(=O)O)c1ccccc1 (stereo not given) 0.9
COCC(=C=CC[C@@H](O)c1ccc(CO)o1)CCO -3.24
O=C1O[C@H](c2ccccc2)[C@H](c2ccccc2)N2[C@H]1[C@@H](C(=O)O)[C@]1(C(=O)Nc3ccc(C#CC4(O)CCCCCC4)cc31)[C@H]2c1ccc(OCCO)cc1 -6.3
C=CCOC(=O)[C@H]1[C@@H]2C(=O)O[C@@H](c3ccccc3)[C@@H](c3ccccc3)N2[C@@H](c2ccc(OCCOC(=O)[C@@H]3C[C@@H]4C(=O)NCC(=O)N4[C@@H]3c3ccc(O)cc3)cc2)[C@]12C(=O)Nc1ccccc12 0.503
COCCOC(=O)N1C(=O)[C@@]2(c3ccccc31)[C@H](c1ccc(O)cc1)N1[C@H](c3ccccc3)[C@H](c3ccccc3)OC(=O)[C@H]1[C@@H]2C(=O)N1CCc2cc(OC)c(OC)cc2C1 -1.87
CCOC(=O)C1=C[C@@H](C(C)C)N(S(=O)(=O)c2ccc(C)cc2)[C@H]1c1ccc(C(C)C)cc1 -0.549
C=C[C@H](C)[C@@H](O)c1ccc(O)c2ccccc12 -2.67
O=C1C[C@@](C(=O)NC2CC2)(c2ccc([N+](=O)[O-])cc2)[C@@H](c2ccc(CO)cc2)N1CC12CC3CC(CC(C3)C1)C2 -5.08
O=c1cccc(CCc2ccccc2)o1 -3.17
C=CC[C@@]1(C(=O)O)N=C(c2ccc(OCCCO)cc2)O[C@@H]1c1ccccc1N=[N+]=[N-] -6.19
O=c1cccc(C=Cc2ccccc2)o1 -0.516
CC(=O)NCCCC[C@@H]1NC(=O)[C@H]2C[C@@H](C(=O)NCCCCCC[N+](C)(C)C)[C@@H](c3cccc(OCCO)c3)N2C1=O -4.59
CC1=C2[C@@H](CCc3ccccc3)OB(O)C[C@@H]2n2c(=O)n(-c3ccccc3)c(=O)n2C1 -5.44
[N-]=[N+]=Nc1ccccc1[C@H]1OC(c2ccc(OCCCO)cc2)=N[C@@]1(CCS(=O)(=O)c1ccccc1)C(=O)O -4.02
COC(=O)[C@@]1(Cc2ccc(OC)cc2)[C@H]2c3cc(C(=O)N4CCCC4)n(Cc4cc(F)cc5c4OCOC5)c3C[C@H]2CN1C(=O)c1ccccc1 -6.08
COc1ccc(C#Cc2ccc3c(c2)[C@]2(C(=O)N3)[C@H](c3ccc(O)cc3)N3[C@H](c4ccccc4)[C@H](c4ccccc4)OC(=O)[C@H]3[C@@H]2C(=O)NC[C@H](O)c2ccccc2)cc1 -0.173
CCCNC(=O)[C@@H]1c2ccccc2C(=O)N(Cc2ccccc2)[C@H]1c1ccc(CO)cc1 -2.71
COC(=O)C[C@H]1O[C@]2(C(=O)N(Cc3ccccc3)c3ccc(NC(C)=O)cc32)[C@@H](C)[C@@H]1[Si](C)(C)c1ccc(OC)cc1 -3.04
CC(C)NC(=O)[C@@H]1c2ccccc2C(=O)N(Cc2ccccc2Cl)[C@H]1c1ccc(CO)cc1 -3.24
COc1ccc(C#Cc2ccc3c(c2)[C@]2(C(=O)N3)[C@H](c3ccc(O)cc3)N3[C@H](c4ccccc4)[C@H](c4ccccc4)OC(=O)[C@H]3[C@@H]2C(=O)N2CCCCCCC2)cc1 3.13
O=C1C2C=CC(C(O)c3ccc(F)cc3)N(Nc3ccccc3)C2C(=O)N1c1ccccc1 (stereo not given) -4.12
NC(=O)NCC#Cc1ccc2c(c1)[C@]1(C(=O)N2)[C@H](C(=O)NC[C@H](O)c2ccccc2)[C@H]2C(=O)O[C@H](c3ccccc3)[C@H](c3ccccc3)N2[C@@H]1c1ccc(O)cc1 -4.24
COC(=O)C1=CC(CCCO)=CC(C2CC2)N(Cc2sc3ccccc3c2Cl)C=C1C(=O)OC (stereo not given) -5.27
O=C1O[C@H](c2ccccc2)[C@H](c2ccccc2)N2[C@H]1[C@@H](C(=O)N1CCN(c3ncccn3)CC1)[C@]1(C(=O)Nc3ccccc31)[C@H]2c1ccc(OCCO)cc1 2.46
Cc1ccccc1C(O)C1C=CC2C(=O)N(C)C(=O)C2N1N1CCCCC1 (stereo not given) -6.67
O=C(CS)NCCCCCCNC(=O)[C@H]1C[C@H]2C(=O)N3CCC[C@H]3C(=O)N2[C@H]1c1cccc(OCCO)c1 -3.15
CCCC[C@@H]1C[C@H]1[C@@H](NC(=O)c1ccc(-c2ccccc2)cc1)c1ccc(-c2ccccc2)cc1 -1.24
C=CC(COC(C)=O)NS(=O)(=O)c1ccc(Br)cc1 (stereo not given) -0.546
O=C1C2C=CC(C(O)c3ccc(B(O)O)cc3)N(Nc3ccccc3)C2C(=O)N1c1ccccc1 (stereo not given) -3.99
C=CC[C@]1(C(=O)N2CCOCC2)N=C(c2ccc(OCCCO)cc2)O[C@H]1c1ccccc1 -6.82
COCCCNC(=O)[C@@]1(C)c2ccccc2C(=O)N(Cc2cc(C(F)(F)F)cc(C(F)(F)F)c2)[C@H]1c1ccc(CO)cc1 -3.6
COc1ccc(C(=O)Nc2cccc(CN3C(=O)[C@]4(O[C@H](CC(=O)N5CCC[C@H]5CO)[C@@H]([Si](C)(C)c5ccc(OC)cc5)[C@@H]4C)c4ccccc43)c2)cc1 -2.44
[N-]=[N+]=NCc1ccccc1C[C@@]1(C(=O)NCC(O)CO)N=C(c2ccc(OCCCO)cc2)O[C@@H]1c1ccccc1CN=[N+]=[N-] (stereo not given in full) -3.3
